The list is not random: actives were taken first. Their share in the collection is about 5.2%.
esBAF inh: inhibitors of esBAF chromatin remodeling in mouse ES cells. Bmi1-luciferase knock-in reporter, 24 h; 100% = twice the neutral-well signal. reporter increase, % at 12.5 µM. 2% of 350,000 active. AID 602393; in the data active means activation above about 40%;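 further: 0% = median of the plate's neutral control wells and 100% = double that signal; a rise in the Bmi1 reporter signal indicates esBAF inhibition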
Vif inh: HIV Vif inhibition | HEK293T cells, Vif self-association by quenched fluorescence, imaging, 24 h | inhibition, % at 7.49 µM | 0.35% of 340,000 active | AID 602346; in the data active means inhibition above about 50%, passing the limit was not always enough
SMARCA2 act: activators of SMARCA2 function; MG213 cells, MMTV-luciferase reporter, dexamethasone, overnight; activation, % at 9.1 µM; AID 652017; 1% of 370,000 active; in the data active means activation above about 7.8%;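 further: 0% = vehicle wells and 100% = reference activator wells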
SKN-1 block: blocks SKN-1 activity in C. elegans | 0.49% of 360,000 active | inhibition, % at 21.8 µM | C. elegans VP596 Pgst-4::GFP/RFP ratio, acrylamide-induced, 24 h;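 active means interference check ratio from 0.5 to 1.5 plus GFP to RFP signal ratio inhibition reaching or exceeding a fixed threshold, cut at about 30% in these data, passing the limit was not always enough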
GRIN3A LBD mod: modulates the human NR3A ligand-binding domain | NR3A LBD differential scanning fluorimetry, Tm shift; 0% = protein alone, 100% = glycine-bound protein | Tm shift relative to glycine control, % at 25 µM | 2.5% of 340,000 active;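 active means melting temperature shift of at least 10% of the positive control shift, at one fixed dose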
NadD inh: blocks S. aureus nicotinate mononucleotide adenylyltransferase | purified NadD enzyme, colorimetric absorbance read-out | inhibition, % at 20 µM | 0.78% of 360,000 active | AID 602399; in the data active means inhibition above about 26%
* hit, by the source's call; / = not tested or not shown.

SMILES	esBAF inh	Vif inh	SMARCA2 act	SKN-1 block	GRIN3A LBD mod	NadD inh
COc1cccc(-c2cnc3c(c2)C(=O)N([C@H](C)CO)C[C@H](C)[C@H](CN(C)C(=O)NC2CCCC2)O3)c1	-0.9	/	/	/	/	/
COc1ccc(S(=O)(=O)N(C)C[C@@H]2OCCCC[C@H](C)Oc3ccc(NS(=O)(=O)c4c(C)noc4C)cc3C(=O)N([C@H](C)CO)C[C@H]2C)cc1	2.8	/	/	/	/	/
O=C1CSC(=Nc2ccc(Cl)cc2)N1	1.3	22.2	-4.7	3.3	-0.3	-5.5
O=C(O)C1=C2C(=O)Nc3cccc(c32)C2(C1)C(=O)Nc1ccccc12 (stereo unspecified)	-5.2	2.9	-2.3	35.7*	/	2.4
CCOc1ccc(CCNC(=O)C2CCCN(c3nn4c(=O)cc(C)nc4s3)C2)cc1OCC (stereo unspecified)	-11.3	-1.8	2.5	-8.3	0.9	-0.6
C[C@@H]1CCCCO[C@H](CN(C)C(=O)Nc2ccc(F)cc2)[C@H](C)CN([C@H](C)CO)C(=O)c2cc(NS(=O)(=O)c3cccs3)ccc2O1	-0.1	/	/	/	/	/
Cc1ccc(-c2cc(C(=O)N/N=C/c3ccc(Cl)cc3)n[nH]2)o1	0.8	-3.1	-4.1	21.9	31.4*	5.0
O=C(O)c1cccc(N/N=C/c2cn(-c3ccccc3)nc2-c2cccs2)c1	-7.3	-4.2	2.7	4.3	-4.5	8.7
COCC(=O)NC[C@H]1[C@H](c2ccc(C3=CCCC3)cc2)[C@@H](CO)N1C(C)=O	-2.0	/	/	/	/	/
Cc1cccc2sc(NC(=O)c3ccc(NS(=O)(=O)c4cccs4)cc3)nc12	9.1	3.3	-2.1	-5.4	35.8*	24.4
CCSc1nc(N)nc(-c2cccs2)c1C#N	49.2*	-5.1	3.3	24.0	-23.5	-0.2
Cc1csc(NC(=O)/C=C/c2ccc3c(c2)OCO3)n1	/	-12.2	2.3	4.6	-4.1	-4.0
Cc1nc(NCCc2ccc(S(N)(=O)=O)cc2)c2c(C)c(C)sc2n1	-31.0	/	-2.9	9.3	2.0	-3.5
COc1cccc(C2CC(c3cccs3)=NN2C(=O)CSc2nc3c(cnn3-c3ccc(F)cc3)c(=O)[nH]2)c1OC (stereo unspecified)	4.4	-1.1	/	10.2	-27.8	38.7*
Cn1nc(-c2ccccc2)cc1NC(=O)Nc1ccc(C(C)(C)C)cc1	/	5.1	1.7	11.3	16.8*	4.0
O=C(Nc1ccnc(-c2cccnc2)n1)c1cccs1	0.9	119.3*	-5.0	8.1	-1.9	1.7
CC(C)(C)OC(=O)N1CCC(c2cc(=O)n3[nH]cc(C(=O)Nc4ccc(F)c(Cl)c4)c3n2)CC1	/	-2.9	-4.2	-1.0	0.2	22.4
Cc1ccccc1C(=O)Nc1ccc(C(=O)N/N=C/c2ccc(O)cc2)cc1	2.3	69.9*	-0.7	-1.1	28.0*	-5.1
COC(=O)c1cc(-c2ccc(Br)cc2)n[nH]1	37.3	-5.8	0.0	35.6*	-1.4	2.8
O=[N+]([O-])c1ccc2oc(C3CCCCC3)nc2c1	44.3*	1.4	4.9	14.3	-1.5	0.3
Cc1[nH]c2ccccc2c1/C=N/NC(=O)c1cc(-c2cccs2)[nH]n1	/	2.1	1.0	3.4	21.0*	9.4
O=C(N/N=C/c1cccc(O)c1)c1ccccc1O	/	6.8	3.0	12.3	8.3	-0.9
COc1ccc(NC(=O)C2CCN(S(=O)(=O)c3c(C)noc3C)CC2)cc1Cl	-0.9	-8.1	0.6	-3.9	15.7*	-3.0
NC(=O)c1ccc(NC(=O)COC(=O)CCCc2c[nH]c3ccccc23)cc1	/	-2.9	-1.2	1.6	10.3*	0.2
CC(=O)c1sc(NC(=O)COc2ccc([N+](=O)[O-])cc2)nc1C	-2.6	98.4*	-2.4	-4.0	-0.2	-3.0
SMILES	esBAF inh	Vif inh	SMARCA2 act	SKN-1 block	GRIN3A LBD mod	NadD inh
FC(F)Sc1ccc(NC(=S)NC2CCCCC2)cc1	50.5*	-15.5	-5.3	-6.6	15.1*	7.0
CC(C)(C)C(=O)COC(=O)c1c2c(nc3ccccc13)CCC2	/	-3.3	0.3	3.6	-2.0	4.5
Cc1noc(C)c1S(=O)(=O)Nc1ccc2c(c1)C(=O)N([C@H](C)CO)C[C@H](C)[C@@H](CN(C)Cc1ccncc1)OCCCC[C@H](C)O2	-0.5	/	/	/	/	/
O=C(Cc1nnc(NC(=O)Nc2ccc(F)cc2)s1)Nc1ccccc1	/	4.4	-0.5	-0.4	25.4*	0.1
COc1cccc(S(=O)(=O)Nc2ccc3c(c2)[C@@H]2C[C@@H](CC(=O)O)O[C@@H](CO)[C@@H]2O3)c1	3.4	/	/	/	/	/
CCC(=O)N1[C@@H](CO)[C@@H](c2ccc(-c3ccccc3)cc2)[C@@H]1CN(C)C(C)=O	6.6	/	/	/	/	/
O=C(NCC[C@@H]1CC[C@@H](NC(=O)c2cccnc2)[C@H](CO)O1)Nc1ccc(C(F)(F)F)cc1	54.4*	/	/	/	/	/
O=S(=O)(c1ccc(NC(=S)Nc2ccccc2)cc1)N1CCOCC1	7.7	-3.5	-3.3	7.2	3.3	3.7
O=C(Nc1ccc(F)cc1)c1ccccc1NC(=O)C1CCCCC1C(=O)O (stereo unspecified)	8.8	-9.6	0.1	-24.7	0.3	-5.8
CNC[C@H]1Oc2cc(C#CC3(O)CCCC3)ccc2S(=O)(=O)N([C@@H](C)CO)C[C@@H]1C	5.0	/	/	/	/	/
CSc1ccccc1OCc1cc(C(=O)N[C@H]2CCCCNC2=O)no1	65.9*	1.5	6.3	7.2	0.8	0.7
C[C@@H]1CCCCO[C@@H](CN(C)C(=O)Nc2ccc(F)cc2)[C@H](C)CN([C@H](C)CO)C(=O)c2cc(NC(=O)C3CCCCC3)ccc2O1	4.1	/	/	/	/	/
COc1ccc(OCC(=O)Nc2cc3oc4ccccc4c3cc2OC)cc1	-0.4	-14.0	/	-2.4	-10.9	-6.7
COc1ccc2oc(=O)c(/C(N)=N/NC(=O)c3ccncc3)cc2c1	-4.4	24.7	6.5	38.1*	1.8	4.8
Clc1ccc(OCCCN2CCCCC2)c(Br)c1	22.6*	-0.9	0.5	10.5	-5.2	-6.0
CCN1C/C(=C/c2ccc(OC)c(O)c2)C(=O)/C(=C/c2ccc(OC)c(O)c2)C1	/	0.2	1.1	2.1	-0.9	-6.7
CO[C@H]1CN(C)C(=O)c2cc(NC(=O)C3CCCC3)ccc2OC[C@H](C)NC[C@H]1C	-0.8	/	/	/	/	/
COc1ccc(NC(=O)N(C)C[C@H]2Oc3ccc(NC(=O)CCC(F)(F)F)cc3CC(=O)N([C@@H](C)CO)C[C@H]2C)cc1	-1.8	/	/	/	/	/
CCC(=O)N1C[C@H](O)COC[C@H]2O[C@@H](CC(=O)NC)CC[C@@H]21	0.5	/	/	/	/	/
CSc1ncccc1C(=O)OCc1ccccc1F	49.8*	8.6	5.4	-0.8	9.1	-4.2
O=c1c2c3c(sc2nc(NCCO)n1Cc1ccco1)CCCCC3	79.6*	-6.1	4.1	9.6	-9.5	-5.2
CCOc1ccc2nc(NC(=O)Nc3cccs3)sc2c1	1.9	-2.8	2.7	-5.9	26.1*	-0.1
CCC1(C)N=C(c2ccc3c(c2)OCO3)CC(c2ccccc2O)N1 (stereo unspecified)	46.0*	3.9	4.0	-1.8	-7.9	14.6
Cc1noc(C)c1NC(=O)N(C)C[C@@H]1Oc2c(NS(C)(=O)=O)cccc2C(=O)N([C@H](C)CO)C[C@@H]1C	4.1	/	/	/	/	/
COCCNc1nc2sc3c(c2c(=O)n1Cc1ccco1)CCCCC3	75.1*	-8.8	7.1	/	-5.4	/

Assay outcomes (PubChem BioAssay)
